This excerpt belongs to a sample that is enriched for hits.
Pf Dd2 growth – qHTS Primary assay for Inhibitors of Plasmodium falciparum Dd2 growth in vitro; P. falciparum Dd2 growth, SYBR Green, 72 h; Potency, µM (top dose mostly 28.9 µM), for inactives: top-dose activity, negative = inhibition, most hits filed as inhibitors; 120,000 compounds, 4.3% hits; active = well fitted inhibition curve with a large enough effect;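 also: plate controls were DMSO vehicle for no effect and reference drug for full effect; nearly all actives have a fitted effect of over 65% in size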
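Readout: SYBR Green fluorescence, 485 nm excitation, 535 nm emission, after ~16 h lysis at 37C. Before that, Dd2-infected red cells (2.5% hematocrit) grew 72 h with compound, 29 uM top final concentration.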
* hit, by the source's call; i = inactive; [ ] = another dose, or the depositor's remark. Potency is read from the fitted curve at half-maximal effect.

SMILES | Pf Dd2 growth
CN(C)S(=O)(=O)NCC(=O)N1CCCCCNC(=O)CC1c1ccccc1 (centres undefined) | 37%
Cc1noc(-c2ccn3c(CNC(=O)c4ccc(F)cc4Cl)nnc3c2)n1 | -22%
CN1CC2(CCN(C(=O)NCc3ccco3)CC2)CC(c2ccccc2)C1=O (centres undefined) | 1%
Cc1ccc2nc3c(n2c1)C(c1ccccc1OCCN(C)C)CC(=O)NC3 (centres undefined) | -2%
CCOC(=O)C1(Cc2ccccc2C)CCCN(Cc2cn(CC(N)=O)c3ccccc23)C1 (centres undefined) | 14µM*
Cc1ccc(C(=O)Nc2ccc3c(N4CCOCC4)ncnc3c2)cc1 | -11%
O=C1CSC2(C(=O)N(Cc3ccccc3F)c3ccccc32)N1c1cccc(C(F)(F)F)c1 (centres undefined) | 7.1µM*
Cc1nc(SCC(=O)Nc2ccc(C)c(Cl)c2)cc(-c2ccccc2)n1 | 2%
COC(=O)c1c(-c2ccc(Cl)cc2)noc1N1CCN(c2ccc(C)cc2C)CC1 | 8.9µM*
COc1cccc2c1Oc1nc(-c3ccccc3)nc(SCC(=O)N3CCCCC3)c1C2 | -23%
COc1ccc(CN2CCC(N3CCOCC3=O)CC2)cc1 | 13%
CN1CCCCC(CC(=O)Nc2ccc(N3CCOCC3)cc2)C1=O (centres undefined) | 16%
CC1=NOC2(CCN(C(=O)c3ccc4c(c3)OCO4)C2)C1 (centres undefined) | -11%[44.1 µM]
COc1cc(NC(=O)Cn2cccc2-c2nc(-c3ccc(OC)c(F)c3)no2)cc(OC)c1 | -20%
Cc1ccc(NC(=O)CN2C(=O)CCSc3ccccc32)c(C)c1 | 25%
Cc1cc(C)cc(NC(=O)C2CCCN2S(=O)(=O)c2ccc3nc(-c4ccccc4)[nH]c3c2)c1 (centres undefined) | i
COCCCNC(=O)[C@H]1CN(Cc2ccccc2)C[C@H]1C(=O)O | -7%
CCN1C(=O)CCC2(C(=O)NCc3cccc(F)c3)CCCC=C12 (centres undefined) | -6%
Cc1nn(-c2ccccn2)c(C)c1[C@@H]1C=C[C@@H](NC(=O)CCCC(=O)O)C1 | 22%[44.1 µM]
O=C(Nc1ccc(C(F)(F)F)cc1)C1CCCN(S(=O)(=O)c2cccc3cccnc23)C1 (centres undefined) | 11µM*
O=C(NCC1CN(Cc2ccncc2Cl)CC12CN(c1ccccc1)C2)c1ccccc1 (centres undefined) | -3%
O=C(CN1C(=O)CCSc2ccccc21)Nc1ccccc1F | 4%
c1ccc2oc(-c3ccnc4nc(C5CCC5)nn34)cc2c1 | i
COc1ccccc1CCNC(=O)C1CC(c2ccc(F)c(C)c2)CN(C(=O)C2CC2)C1 (centres undefined) | 0%
c1ccc(CC2=NOC3(CCN(Cc4ccccc4)C3)C2)cc1 (centres undefined) | 4.5µM*
SMILES | Pf Dd2 growth
Cc1ccc(C(=O)N2CCC3(CC2)N=C(c2cccc(Br)c2)NO3)cc1F | 0%
COc1ccc(CN2CCC3(CC(c4cccc(C(F)(F)F)c4)=NO3)C2)cc1 (centres undefined) | 4%
COc1ccc2nc(C[C@@H]3C[C@@H](C(C)C)[C@H](CNCc4ccc(NC(C)=O)cc4)C=C3C)[nH]c2c1 | i
CN1C(=O)c2cccn2CC1C(=O)NCC1CC1 (centres undefined) | 29%
O[C@@H]1CN(Cc2ccc(-n3cccn3)cc2)CC[C@H]1c1ccc(F)cc1 | 3.5µM*
Cc1nn(CC(=O)N2CCN(c3ccc(F)cc3)CC2)c(=O)c2nc(C(C)C)sc12 | i
CCOC(=O)C1=C(C)N=C2SC=C(CC(=O)Nc3ccc(OC)cc3)N2C1c1ccccc1F (centres undefined) | 4.5µM*
COC(=O)c1cc(CN2CCCC(O)(CN(C)C)C2)ccc1O (centres undefined) | -20%
COCCNC(=O)c1ccc(-n2c(-c3ccccc3)cc3c2CCCCC3)cc1 | -21%
O=C(C1CCCC1)N1CCC2(CC1)CC(N(C(=O)c1ccccc1)C1CC1)CCO2 (centres undefined) | i
COc1cccc(S(=O)(=O)N2CCc3nnc([C@@H]4C[C@@H](O)CN4C)n3CC2)c1 | 5%
C=Cc1cccc(CN2CCCC3(CCNC3)C2)c1 (centres undefined) | 10µM*
Cn1ccc2c(C(=O)NCCc3cnc[nH]3)nc(-c3ccccc3)cc21 | -28%[44.1 µM]
Cc1nc(C)c(C(=O)N2CCC(Cc3nc(C4CC4)n[nH]3)CC2)s1 | 16%
CC(C)n1c(CNC(=O)Cn2nc3c(cc2=O)CCCC3)nc2ccccc21 | -12%
CCN(c1ccccc1)S(=O)(=O)c1cc(Br)cc2c1N(C(=O)C1CC1)CC2 | 1.1µM*
CCc1cccc(C)c1Nc1c(-c2ccccc2)nc2sccn12 | -9%
O=C(C1CC1)N1CCCC1c1noc(COc2ccc(F)cc2)n1 (centres undefined) | -5%
Cc1cc(NC(=O)c2ccc3c(c2)N(Cc2cccc(Cl)c2)C(=O)c2ccccc2S3=O)ccc1Br (centres undefined) | 10µM*
CC1CCc2c(sc(NC(=O)CCCOc3ccccc3)c2C(N)=O)C1 (centres undefined) | 30%
COC(=O)c1cccc(NC(=S)N[C@@H]2C=C[C@@H](c3c(C)nn(-c4ccccc4[N+](=O)[O-])c3C)C2)c1 | -8%
O=C1NC(C(=O)NCC2CC2)Cn2cccc21 (centres undefined) | 65%
CCCN1CCN(C(=O)Cn2c(C)ccc(NC(=O)Nc3ccccc3)c2=O)CC1 | i

Compound activity (PubChem)
